Assay outcomes (PubChem BioAssay)
PNC assembly inh: perinucleolar compartment assembly inhibition; PC3M PTB-GFP, PNC prevalence imaging, 16 h; hits give low values; activity change (PNC), negative = inhibition, % at 10 µM; actives 3.1% (n = 140,000);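 active means readout at or below -70, meaning at least 70% loss of cells showing the perinucleolar compartment, a nuclear body marking cancer cells; inconclusive means readout between -30 and a set limit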;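 further: plate controls were DMSO wells for no effect and camptothecin positive control wells for full effect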
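Compounds are pinned in duplicate onto adhered PC3M cells stably expressing GFP-tagged PTB and incubated 16 h at 37 C. Cells are then fixed, nuclei stained with Hoechst, and PNC-positive cells counted.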
HPGD inh: HPGD (human) dehydrogenase inhibition. purified HPGD, NADH fluorescence kinetic, PGE2 substrate. Potency, µM, for inactives: top-dose activity change, negative = inhibition, most hits filed as inhibitors. actives 4.3% (n = 150,000); further: potency means the concentration at half of the fitted maximal effect
Target sequence (P15428 whole entry, looked up): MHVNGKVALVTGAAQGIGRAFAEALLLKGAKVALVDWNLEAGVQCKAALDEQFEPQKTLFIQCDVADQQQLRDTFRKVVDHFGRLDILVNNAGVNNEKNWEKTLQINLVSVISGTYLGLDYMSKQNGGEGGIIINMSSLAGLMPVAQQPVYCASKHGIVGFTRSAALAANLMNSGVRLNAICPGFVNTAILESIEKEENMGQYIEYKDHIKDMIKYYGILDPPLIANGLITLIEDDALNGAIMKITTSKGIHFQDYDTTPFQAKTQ
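NADH formation kinetics: reaction with 30 uM PGE2 and 1 mM NAD+ (final), 20 nM enzyme, Tris-HCl pH 8 with Tween 20, after 15 min compound preincubation at room temperature. Fluorescence change, last versus first of five reads.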
ALDH1A1 block: blocks purified human ALDH1A1 activity. P00352. Purified ALDH1A1, NADH fluorescence, propionaldehyde substrate. Potency, µM (doses to about 75.3 µM), without a hit: at the highest dose activity, negative = inhibition, hits mostly inhibitors. actives 7.3% (n = 220,000);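 further: potency means the concentration at half of the fitted maximal effect; plate controls were no enzyme wells and a reference inhibitor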
An asterisk follows results filed as active; ? = inconclusive; nt = not tested or not shown; [ ] = another dose, or the depositor's remark. Compounds with a hit are over-represented: about 11% of the library has one in this group of screens. Unless noted, the call rests on the fitted dose curve; in most records, active means well fitted inhibition curve with a large enough effect (not every such curve was filed as active); inconclusive means small, poorly fitted or top-dose-only effect, or another doubt; inactive means no such curve, though single readings can be large or run the other way. Unless noted, on the % scale 0 is the no-effect control and ±100 the full control effect.

SMILES | PNC assembly inh | HPGD inh | ALDH1A1 block
COc1ccc(NC(=O)CSc2nnc(C3CC3)n2N)cc1 | 38.0 | -11.0% | -14.7%
O=P(O)(O)OC1[C@H](O)[C@H](OP(=O)(O)O)C(OP(=O)(O)O)[C@H](OP(=O)(O)O)[C@H]1O (stereo partly specified) | nt | -7.0% | 15.2%[2.48 µM]
O=C(CSc1ccccn1)Nc1nc2ccccc2s1 | 33.9 | -4.6% | -7.2%
C=CCOc1ccc(Br)cc1/C=N/O | 16.1 | 4.47µM* | ?
CCOc1ccc2cc(C(=O)c3ccccc3)c(=O)oc2c1 | -12.0 | -16.6% | ?
CCOc1ccc(N2C(=O)/C(=C/c3cccs3)N(CC(=O)OC)C2=S)cc1 | 10.6 | -3.8% | 9.8%
O=C(O)C1C2C=CC(C2)C1C(=O)NC1CCS(=O)(=O)C1 (stereo unspecified) | 30.3 | -11.5% | 22.4µM*
O=C(O)Cc1ccc(C(=O)c2ccccc2)s1 | 30.3 | ? | -12.4%
CC(C)Cn1c(N)c(C(=O)COC(=O)c2ccc(O)cc2)c(=O)n(C)c1=O | nt | nt | 7.94µM*
O=C(CSc1nnc(-c2cc3ccccc3cc2O)n1Cc1ccco1)N1CCc2ccccc2C1 | 35.6 | -21.3% | 35.5µM*
CCN1CCN(C(=S)NCC2CCCO2)CC1 (stereo unspecified) | nt | nt | 0.501µM*
O=C(CSc1nnc(-c2ccco2)n1-c1ccccc1)N1CCN(C(=O)c2ccco2)CC1 | -20.4 | -18.0% | ?
CC1(C)CC(=O)C2=C(C1)N(N1CCOCC1)C(N)=C(C#N)C2c1cccs1 (stereo unspecified) | -25.4 | -11.4% | 9.1%
CCOC(=O)CC(=O)CSc1nc2c(sc(=S)n2-c2ccc(OCC)cc2)c(=O)[nH]1 | -8.2 | -19.9% | ?
C=CCNC(=O)COc1cc(C)ccc1C | 35.3 | -8.4% | 4.2%
O=[N+]([O-])c1ccc(OCc2nnc(-c3ccccc3)o2)cc1 | nt | nt | 6.5%
NC(=O)Nc1ccc(C(=O)OCC(=O)NC2CCCCC2)cc1 | nt | nt | -1.7%
O=C(c1ccco1)N1CCN(C(c2ccc(F)cc2)c2nnnn2Cc2cccs2)CC1 (stereo unspecified) | 3.9 | -4.4% | ?
COc1ccc(C2C(C(=O)c3ccccc3)N3c4ccccc4C=CC3C2[N+](=O)[O-])cc1 (stereo unspecified) | nt | nt | 25.1µM*
CCOc1ccccc1NC=C1C(=O)OC(C)(C)OC1=O | 60.6 | -23.6% | 2.24µM*
Cc1ccccc1NC(=O)c1c(C)nn(-c2ccccc2)c1Cl | 9.0 | 28.2µM* | ?
Cn1c(=O)c2c(nc(CN3CCN(C(=O)c4ccco4)CC3)n2Cc2ccc(Cl)cc2)n(C)c1=O | ? | -6.4% | 14.1µM*
Cc1cccc(C(=O)OCC(=O)NCCCc2ccccc2)c1 | nt | nt | 10.1%
Cc1ccc(S(=O)(=O)c2c(C)cc(C)nc2N2CCCC2)cc1 | nt | nt | 0.0%
Cc1[nH]ccc(=O)c1Oc1ncc(C(F)(F)F)cc1Cl | nt | nt | 2.0%
SMILES | PNC assembly inh | HPGD inh | ALDH1A1 block
C=CCn1cn[nH]c1=S | nt | nt | -3.9%
Cc1[nH]c(=S)[nH]c(=O)c1CCOc1ccccc1 | 34.7 | -14.6% | ?
COc1cccc(NC(=O)CCc2nc(-c3ccccc3F)no2)c1 | -21.0 | -5.6% | 0.0%
COc1ccc(-c2ccc(=O)n(CC(=O)Nc3ccc(C(=O)NC4CC4)cc3)n2)cc1OC | 71.0 | 15.8µM* | 5.6%
Cc1nnc(SCC(=O)N(C)C2CCCCC2)s1 | nt | nt | 5.5%
CC(=O)c1ccc(NC(=O)C2CC(=O)N(Cc3ccccc3)C2)cc1 (stereo unspecified) | -20.3 | -8.1% | 14.1µM*
CCOc1cccc2cc(C(=O)Nc3nccs3)c(=O)oc12 | 3.8 | -3.5% | 0.5%
Nc1nc2c([N+](=O)[O-])cccc2s1 | nt | nt | -3.4%
COc1ccccc1CNC(=O)CC(C)C | -7.4 | 25.1µM* | 1.7%
O=S(O)O.O=S(O)O.[Co].[NH2-].[NH2-].[NH2-].[NH2-] | nt | 0.1% | -0.5%[13.5 µM]
CCOC(=O)CSc1nc2ccc(NC(=O)CSc3nnnn3Cc3ccccc3)cc2s1 | -2.4 | -10.9% | 14.1µM*
C=CCNC(=O)NC(=O)COC(=O)/C(C#N)=C/c1ccc(OC)cc1 | nt | nt | 25.1µM*
CC(C)(C)C1=CC(=Nc2ccccc2N)C=C(C(C)(C)C)C1=O | 7.1 | 2.0% | 5.0%
CC(C)(O)C#Cc1ccc(CN2CCN(Cc3ccsc3)C(CCO)C2)s1 (stereo unspecified) | nt | nt | 10.9%
CCOC(=O)c1ccc(N2C(=O)CC(Nc3ccc(CCO)cc3)C2=O)cc1 (stereo unspecified) | 34.7 | -23.4% | 15.8µM*
CN(CCO)c1cnccn1 | nt | nt | -6.2%
c1ccc(-c2nnc(SCCC3OCCCO3)o2)cc1 | 40.6 | -3.4% | 0.7%
COc1cc([N+](=O)[O-])ccc1NC(=O)CSc1ccccn1 | nt | nt | -13.0%
Cc1[nH]n(-c2ccccc2)c(=O)c1C=Nc1cnc2ccccc2c1 | 0.6 | -9.4% | -6.9%
O=C(Nc1ccccc1N1CCOCC1)C1CCN(S(=O)(=O)c2ccc(F)cc2)CC1 | -11.6 | -0.2% | -4.9%
COc1ccc(/C=C(\C#N)C(=O)NC2CCS(=O)(=O)C2)cc1OC (stereo unspecified) | -119.3* | -15.3% | 5.9%
COc1ccccc1/C=C/C=N/NC(=O)c1cc(-c2ccc(C)o2)[nH]n1 | nt | nt | -5.5%
O=C(O)/C=C/c1ccc(S(=O)(=O)Nc2ccc(C(=O)NCC(=O)O)cc2)cc1 | nt | nt | -5.3%
Cc1cc(=O)oc2cc(OCC(=O)N3c4ccccc4CC3C)ccc12 (stereo unspecified) | -85.0* | ? | ?
CCOC(=O)CNCCC(=O)c1ccc(Br)cc1 | -2.1 | ? | 0.282µM*
SMILES | PNC assembly inh | HPGD inh | ALDH1A1 block
COC(=O)C(N)Cc1ccc(O)c(O)c1 (stereo unspecified) | 8.1 | -0.1% | 2.8%
CC1(C)CC(=O)C=C(Nc2ccc(Br)cn2)C1 | 25.2 | -21.9% | ?
Cc1nc(SCC(=O)NCc2ccco2)c2c(=O)n(C)c(=O)n(CC(C)C)c2n1 | nt | nt | 0.3%
CCOc1cc(NS(=O)(=O)c2ccccc2)c(OCC)cc1NC(=O)c1ccco1 | 40.7 | -11.8% | 7.94µM*
C=CCNC(=O)NC(=O)CSc1nnc(C(F)(F)F)n1C | nt | nt | 8.9%
CC(C)(C)c1ccc(NC(=O)Nc2ccc(F)cc2)cc1 | nt | nt | 9.6%
O=C(NCCC[N+]1=CC=N[C@H]1c1ccccc1)N1CCCc2nc(-c3ccc(Br)cc3)ccc21 | nt | nt | -6.3%[13.5 µM]
O=C(NCc1ccccc1Cl)C1CCN(c2cnccn2)CC1 | nt | nt | 15.4%
